Activity calls are given as the source filed them.

The subject of experiment [1] is Plasmodium falciparum Sir2 (PF13_0152, Sir2A). The experiment in a line: pfSir2 binders on small-molecule microarrays, primary screen, biochemical, small-molecule microarray, 635 nm fluorescence (AID 1098).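 Note: score merges spot fluorescence intensity with its signal-to-noise ratio.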 To be noted: small-molecule microarray binding, fluorescence 635 nm; higher = more signal.
Experiment [2] in a line: small-molecule microarray binders of probe aDKK1, primary screen, biochemical, biotinylated probe, 635/667 nm fluorescence (AID 1099).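 Note: score merges 667nm spot fluorescence with signal to noise across triplicate slides.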 The conditions noted are these: higher = more signal.
The nature of experiment [3]: small-molecule microarray binders of probe aCHRDL2, primary screen, biochemical, biotinylated probe, 635/667 nm fluorescence (AID 1100). The conditions noted are these: higher = more signal.
The nature of experiment [4]: splicing luciferase reporter signal modulators, primary screen, spliceosome inhibition project, cell-based, HEK293, splice +/- reporter (AID 1101).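 Note: HEK293 cells carrying a splicing-competent luciferase reporter gene; test concentration not given here.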 The conditions noted are these: luminescence, 24 h, higher = more signal, called active from +8 up or from −8 down. A general note: A reporter such as luciferase makes a cellular process visible.
Experiment [5] deals with Fibroblast growth factor 10 (Homo sapiens) (UniProt O15520). The experiment in a line: FGF10 binders on small-molecule microarrays, primary screen, biochemical, small-molecule microarray, 635 nm fluorescence (AID 1102). To be noted: FGF10 binding, fluorescence 635 nm, higher = more signal.
The test system of experiment [6] is glycogen synthase kinase-3 (GSK3A per assay name; protocol says GSK3B). As to the kind of experiment: GSK3 binders on small-molecule microarrays, primary screen, biochemical, small-molecule microarray, 635 nm fluorescence, GSK3A (AID 1103). Note: the record names both GSK3A and GSK3B. The conditions noted are these: small-molecule microarray binding, fluorescence 635 nm; higher = more signal.
In experiment [7] the target is Epidermal growth factor receptor (Homo sapiens) (UniProt P00533). The experiment in a line: EGFR binders on small-molecule microarrays, primary screen, biochemical, small-molecule microarray, 635 nm fluorescence (AID 1104).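 Note: score merges 667 nm emission intensity with spot signal to noise over triplicate slides.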 The conditions noted are these: EGFR binding, higher = more signal.
The target in experiment [8] is Follistatin-related protein 3 (Homo sapiens) (UniProt O95633). As to the kind of experiment: FSTL3 binders on small-molecule microarrays, primary screen, biochemical, small-molecule microarray, 635 nm fluorescence (AID 1105).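 Note: score merges emission near 667 nm and signal to noise per printed spot across three slides.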 To be noted: FSTL3 binding, higher = more signal.
Experiment [9] concerns the target Dickkopf-related protein 1 (Homo sapiens) (UniProt O94907). The experiment in a line: DKK1 binders on small-molecule microarrays, primary screen, biochemical, small-molecule microarray, 635 nm fluorescence scan (AID 1106).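 Note: score merges emission near 667 nm with signal to noise over three replicate slides.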 To be noted: DKK1 binding, higher = more signal.
The test system of experiment [10] is Inhibin beta A chain (activin A). The experiment in a line: INHBA (activin A) binders on microarrays, primary screen, biochemical, small-molecule microarray, 635 nm fluorescence scan (AID 1107).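 Note: mouse activin A protein probed at 4.33 µg/mL on printed slides; score merges bound-protein fluorescence near 667 nm with spot signal-to-noise.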 The conditions noted are these: small-molecule microarray binding, higher = more signal.
The subject of experiment [11] is Human papillomavirus type 1a protein E7 (residues 44-93). The experiment in a line: HPV1a E7 fragment binders on microarrays, primary screen, biochemical, small-molecule microarray, residues 44-93, 635 nm fluorescence (AID 1108).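 Note: E7 fragment applied at 1 µg/mL in TBST for 1 h at 4 C; score combines spot fluorescence with its signal to noise ratio.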 The conditions noted are these: small-molecule microarray binding, fluorescence 635 nm; higher = more signal.
The nature of experiment [12]: modulators of HCV replicon luciferase signal, primary screen, HCV replication inhibitor project, Huh7 cells, luciferase reporter (AID 1109).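 Note: huh7 hepatoma cells harbouring a luciferase neomycin HCV replicon reporter; luciferase luminescence as measure of HCV replicon replication; test concentration not given here.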 The conditions noted are these: 48 h, higher = more signal.
The target in experiment [13] is Left-right determination factor 2 (Homo sapiens) (UniProt O00292). The experiment in a line: LEFTY2 binders on small-molecule microarrays, primary screen, biochemical, small-molecule microarray, 635 nm fluorescence scan (AID 1110). To be noted: LEFTY2 binding, higher = more signal.
Experiment [14] deals with Calmodulin-1 (Homo sapiens) (UniProt P0DP23). The experiment in a line: CALM1 binders on microarrays, EGTA buffer, profiling panel, biochemical, small-molecule microarray, Cy5-labelled CALM1 (AID 1111).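 Note: labelled calmodulin applied in Tris saline Tween buffer holding calcium plus EGTA and DTT.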 To be noted: Cy5-CALM1 binding fluorescence, higher = more signal.
The target is the same in experiment [15]. The experiment in a line: calcium-bound CALM1 binders on microarrays, profiling panel, artefact control for SMM control-protein annotation, biochemical, small-molecule microarray, Cy5-labelled CALM1, plus calcium (AID 1112).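 Note: score merges spot fluorescence with signal to noise from triplicate slides.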 The conditions noted are these: Cy5-CALM1 binding fluorescence, higher = more signal.
The nature of experiment [16]: small-molecule microarray binders of probe aWnt5a, primary screen, biochemical, biotinylated probe, 635/667 nm fluorescence (AID 1113).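 Note: score merges 667 nm fluorescence intensity with signal-to-noise per printed feature.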 To be noted: higher = more signal.
Experiment [17] is described as follows: small-molecule microarray binders of probe aShh, primary screen, biochemical, biotinylated probe, 635/667 nm fluorescence (AID 1114).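 Note: probe is biotin-labelled aShh protein from a stem cell growth factor screen; measures binding of labelled protein to compounds printed on the slide; score merges feature fluorescence at 667 nm with signal-to-noise.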 The conditions noted are these: higher = more signal.
Experiment [18] can be described thus: small-molecule microarray binders of probe aNog, primary screen, biochemical, biotinylated probe, 635/667 nm fluorescence (AID 1115).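 Note: probe is biotinylated aNog protein used at 0.15 µg/mL for 1 h at 4 C; z-score combines 667 nm fluorescence of each spot with its signal to noise.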 The conditions noted are these: higher = more signal.
Experiment [19] has as its target Torsin-1A-interacting protein 1 (Homo sapiens) (UniProt Q5JTV8). The experiment in a line: LAP1 binders from COS7 cell lysate, primary screen, small-molecule microarray, 635/667 nm fluorescence (AID 1116). The conditions noted are these: COS7-hLAP1 lysate binding, 635 nm fluorescence, higher = more signal.
Experiment [20] concerns the target Alpha-bungarotoxin (Bungarus multicinctus) (UniProt P60615). As to the kind of experiment: alpha-bungarotoxin binders on microarray, profiling panel, artefact control for SMM control protein annotation, biochemical, small-molecule microarray, Alexa647 label, 635/667 nm fluorescence (AID 1117). To be noted: alpha-BTX-A647 binding fluorescence, higher = more signal.

Chain of Follistatin-related protein 3 (Homo sapiens) (O95633 whole entry, looked up): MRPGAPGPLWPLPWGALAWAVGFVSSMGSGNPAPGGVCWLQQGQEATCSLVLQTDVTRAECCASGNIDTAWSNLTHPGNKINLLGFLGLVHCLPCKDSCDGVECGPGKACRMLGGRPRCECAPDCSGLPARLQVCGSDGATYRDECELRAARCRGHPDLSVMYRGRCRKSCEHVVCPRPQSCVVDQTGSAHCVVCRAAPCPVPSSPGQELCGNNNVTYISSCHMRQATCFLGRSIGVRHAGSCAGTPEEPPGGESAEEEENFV
Chain of Left-right determination factor 2 (Homo sapiens) (O00292 whole entry, looked up): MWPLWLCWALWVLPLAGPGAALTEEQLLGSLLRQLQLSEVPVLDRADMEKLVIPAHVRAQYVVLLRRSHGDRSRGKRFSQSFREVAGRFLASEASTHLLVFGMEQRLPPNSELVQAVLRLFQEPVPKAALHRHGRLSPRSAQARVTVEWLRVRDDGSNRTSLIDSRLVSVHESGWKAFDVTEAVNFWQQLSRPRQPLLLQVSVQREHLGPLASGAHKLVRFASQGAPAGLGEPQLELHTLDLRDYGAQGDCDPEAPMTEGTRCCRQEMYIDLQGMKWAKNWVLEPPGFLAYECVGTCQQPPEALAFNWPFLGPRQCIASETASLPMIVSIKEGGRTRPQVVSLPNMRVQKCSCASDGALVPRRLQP
Chain of Fibroblast growth factor 10 (Homo sapiens) (O15520 whole entry, looked up): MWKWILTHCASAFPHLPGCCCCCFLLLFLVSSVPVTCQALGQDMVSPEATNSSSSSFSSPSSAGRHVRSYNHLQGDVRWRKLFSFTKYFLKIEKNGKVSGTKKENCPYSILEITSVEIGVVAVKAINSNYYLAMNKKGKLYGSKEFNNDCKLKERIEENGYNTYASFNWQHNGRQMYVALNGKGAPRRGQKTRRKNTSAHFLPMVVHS
Chain of Alpha-bungarotoxin (Bungarus multicinctus) (P60615 whole entry, looked up): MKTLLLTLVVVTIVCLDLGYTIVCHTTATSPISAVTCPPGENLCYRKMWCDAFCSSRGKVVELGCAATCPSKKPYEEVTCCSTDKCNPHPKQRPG
Chain of Torsin-1A-interacting protein 1 (Homo sapiens) (Q5JTV8 whole entry, looked up): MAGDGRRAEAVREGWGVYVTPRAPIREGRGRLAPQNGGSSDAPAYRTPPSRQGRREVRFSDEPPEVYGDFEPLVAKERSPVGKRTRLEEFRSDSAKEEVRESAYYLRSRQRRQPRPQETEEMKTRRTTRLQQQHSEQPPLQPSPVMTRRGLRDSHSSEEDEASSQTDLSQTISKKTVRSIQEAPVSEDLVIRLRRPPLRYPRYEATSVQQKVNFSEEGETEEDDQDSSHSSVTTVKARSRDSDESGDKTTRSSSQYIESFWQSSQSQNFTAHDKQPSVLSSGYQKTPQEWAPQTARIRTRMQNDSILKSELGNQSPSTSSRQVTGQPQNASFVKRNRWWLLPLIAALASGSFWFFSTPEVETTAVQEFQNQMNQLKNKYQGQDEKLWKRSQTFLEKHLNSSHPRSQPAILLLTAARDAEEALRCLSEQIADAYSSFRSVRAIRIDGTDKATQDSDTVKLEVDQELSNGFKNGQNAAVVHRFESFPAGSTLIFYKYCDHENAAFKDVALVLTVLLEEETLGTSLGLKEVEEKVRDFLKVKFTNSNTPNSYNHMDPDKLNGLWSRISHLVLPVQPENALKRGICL
Chain of Epidermal growth factor receptor (Homo sapiens) (P00533 whole entry, looked up): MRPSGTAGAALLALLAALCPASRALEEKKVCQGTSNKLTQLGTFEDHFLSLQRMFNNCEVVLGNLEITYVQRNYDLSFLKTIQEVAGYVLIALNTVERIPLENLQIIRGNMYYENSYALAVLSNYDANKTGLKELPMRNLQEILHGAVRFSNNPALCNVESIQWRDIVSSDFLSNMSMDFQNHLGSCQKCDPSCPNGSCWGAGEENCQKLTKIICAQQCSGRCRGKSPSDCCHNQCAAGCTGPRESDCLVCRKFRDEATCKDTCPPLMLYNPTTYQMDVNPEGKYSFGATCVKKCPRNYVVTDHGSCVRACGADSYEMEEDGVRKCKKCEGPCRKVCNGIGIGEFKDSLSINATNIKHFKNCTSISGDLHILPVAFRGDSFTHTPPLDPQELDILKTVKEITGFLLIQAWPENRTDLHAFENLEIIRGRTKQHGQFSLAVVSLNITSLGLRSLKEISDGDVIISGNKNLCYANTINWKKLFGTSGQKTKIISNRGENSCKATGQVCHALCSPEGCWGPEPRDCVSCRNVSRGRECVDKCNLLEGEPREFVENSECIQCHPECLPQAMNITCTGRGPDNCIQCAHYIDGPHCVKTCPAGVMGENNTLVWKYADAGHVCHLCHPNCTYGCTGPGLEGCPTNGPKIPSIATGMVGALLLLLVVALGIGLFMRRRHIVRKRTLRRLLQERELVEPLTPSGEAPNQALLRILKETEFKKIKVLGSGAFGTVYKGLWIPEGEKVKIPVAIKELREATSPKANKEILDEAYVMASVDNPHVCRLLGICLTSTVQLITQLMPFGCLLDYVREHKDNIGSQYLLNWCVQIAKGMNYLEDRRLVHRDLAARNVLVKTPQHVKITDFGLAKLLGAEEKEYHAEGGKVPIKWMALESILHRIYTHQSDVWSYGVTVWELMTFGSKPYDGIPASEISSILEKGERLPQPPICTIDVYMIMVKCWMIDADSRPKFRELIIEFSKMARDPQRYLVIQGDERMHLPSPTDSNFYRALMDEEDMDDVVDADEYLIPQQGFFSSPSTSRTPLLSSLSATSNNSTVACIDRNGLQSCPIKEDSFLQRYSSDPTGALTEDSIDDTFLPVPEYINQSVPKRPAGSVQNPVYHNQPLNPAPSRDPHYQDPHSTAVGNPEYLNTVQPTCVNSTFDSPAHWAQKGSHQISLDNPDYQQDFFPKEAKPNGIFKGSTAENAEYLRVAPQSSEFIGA
Chain of Dickkopf-related protein 1 (Homo sapiens) (O94907 whole entry, looked up): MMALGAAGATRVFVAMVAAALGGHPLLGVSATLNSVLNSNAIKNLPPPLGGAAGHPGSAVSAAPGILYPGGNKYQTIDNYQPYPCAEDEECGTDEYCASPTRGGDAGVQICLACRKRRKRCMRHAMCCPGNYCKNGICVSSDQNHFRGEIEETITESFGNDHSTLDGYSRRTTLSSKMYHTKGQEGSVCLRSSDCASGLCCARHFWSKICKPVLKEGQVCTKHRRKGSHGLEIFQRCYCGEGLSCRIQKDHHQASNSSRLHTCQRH

Take `COc1ccc([Si](C)(C)[C@H]2[C@H](CCn3cc([C@H](O)c4ccccc4)nn3)O[C@@]3(C(=O)N(Cc4cccc(N5CCC5=O)c4)c4ccccc43)[C@@H]2C)cc1`: the composite z-score in [1] was 1.32; in experiment [2], -0.144; in experiment [3] it was -0.206; in experiment [5], 0.66; in experiment [6], -0.113; in experiment [7], -0.0533. The composite z-score in experiment [8] was -0.108; in [9] it was -0.0723; in experiment [10], 0.714; in experiment [11] it was -0.268; in [13], 0.183; in experiment [14], 0.318. For the same compound, the composite z-score in experiment [15] is 0.193; in [16], -0.114; in experiment [17] it was 0.0278; in [18], -0.118; in experiment [19], 0.412; in [20] it was 0.167. In addition, the z-score in experiment [4] was -1.4 (inactive); in [12], -1.73.
With `O=C/C=C/c1ccc2c(c1)OCO2`, the composite z-score in experiment [1] was 0.229; in [2] it was -0.295; in experiment [3], -0.475; in experiment [5], 0.562; in experiment [6] it was 0.469; in experiment [7], 0.614. For the same compound, the composite z-score is 0.506 in experiment [8]; 0.486 in experiment [9]; 1.25 in experiment [10]; 0.283 in experiment [11]; 0.528 in experiment [13]; -1.18 in [14]. Moreover, the composite z-score is -0.755 in experiment [15]; -0.0748 in experiment [16]; -0.35 in [17]; -0.441 in [18]; 0.122 in [19]; 0.591 in [20]. The z-score is -0.675 (inactive) in experiment [4] and 0.301 in [12].
`Cc1ccc(S[C@]2(C(=O)NCC(C)C)CC(=O)N(Cc3ccccc3)[C@@H]2c2ccc(CO)cc2I)cc1`: the composite z-score worked out at 1.52 in [1]; 0.0143 in [2]; 0.388 in [3]; 0.417 in [5]; 0.441 in experiment [6]; 0.287 in experiment [7]. Moreover, the composite z-score came to 0.75 in experiment [8]; 0.149 in [9]; 0.975 in experiment [10]; 1.29 in [11]; 0.118 in experiment [13]; 0.425 in [14]. For the same compound, the composite z-score in experiment [15] is 0.473; in experiment [16] it was -0.063; in experiment [17], -0.196; in experiment [18], -0.67; in experiment [19], 0.0825; in [20], 0.545. Also, the z-score in [4] is -0.531 (inactive); in experiment [12], -2.6.
For the compound `CCCCC(CC)C(O)C1C=CC2C(=O)N(c3ccccc3)C(=O)C2N1Nc1ccccc1` (stereo not given), the composite z-score in experiment [1] was 0.889; in [2], 0.674; in experiment [3], 0.932; in experiment [5], 0.753; in experiment [6], 0.0129; in experiment [7], -0.456. The composite z-score in experiment [8] was 1.13; in [9], -0.648; in experiment [10], 1.02; in experiment [11], 1.33; in experiment [13] it was -0.354; in [14], 1.25. For the same compound, the composite z-score in experiment [15] was 0.831; in [16] it was 0.173; in [17] it was 0.108; in [18], -0.259; in experiment [19], 0.886; in experiment [20], 1.1. The z-score in experiment [4] is -0.901 (inactive); in experiment [12], -1.71.
Regarding `COc1ccc([Si](C)(C)[C@@H]2[C@@H](CCn3cc([C@H](O)c4ccccc4)nn3)O[C@]3(C(=O)N(Cc4cccc(N5CCOC5=O)c4)c4ccccc43)[C@H]2C)cc1`, the composite z-score was -1.35 in experiment [1]; -0.231 in experiment [2]; 0.658 in [3]; -1.02 in [5]; -1.01 in [6]; -0.901 in experiment [7]. The composite z-score is -0.995 in experiment [8]; -1.13 in experiment [9]; -0.495 in experiment [10]; -0.362 in [11]; -1.47 in experiment [13]; -0.13 in [14]. Moreover, the composite z-score in experiment [15] is 0.78; in experiment [16], -0.202; in experiment [17] it was -0.117; in experiment [18] it was -0.256; in experiment [19] it was -0.0689; in experiment [20], -0.85. The z-score was 1.7 (inactive) in experiment [4] and -2.64 in experiment [12].
With `[N-]=[N+]=NCc1ccccc1C[C@]1(C(=O)O)N=C(c2ccc(OCCCO)cc2)O[C@H]1c1ccccc1`, the composite z-score is 1.44 in experiment [1]; 0.181 in [2]; 1.06 in [3]; -0.2 in experiment [5]; 0.102 in [6]; -1 in [7]. In addition, the composite z-score in experiment [8] was -0.627; in [9] it was -0.94; in experiment [10], 0.884; in experiment [11], 0.903; in experiment [13], -1.18; in [14] it was 1.17. The composite z-score in experiment [15] was 0.671; in [16], -0.096; in [17] it was -0.0626; in [18], 1.29; in [19], 3.14; in experiment [20] it was 0.966. Further, the z-score in experiment [4] was 0.624 (inactive); in [12] it was -0.748.
